Data on 39 compounds can be found in PubChem BioAssay (NCI).

This is part of a sample that, as a whole, favours compounds with a hit. Of some 83,000 tested, about 20% had one in any assay.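 Activity criterion: percent growth below 10, measured after cells in 96-well plates were exposed to a single compound concentration for 48 hours.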 Unmarked numbers belong to inactive results. Activity calls are given as the source filed them.

One assay relates to PC-3 prostate. Put plainly: NCI-60 one-dose screen, 48 h (100 = growth as untreated, 0 = no growth, -100 = all killed). The note with it: 10 µM unless noted.
For `COC(=O)c1[nH]nc2c1C1(C(=O)N(C)c3ccccc31)C(C#N)=C(N)O2` (stereo not given), the growth is 91%. Regarding `Cc1ccc2sc3c(c2c1)OC(N)=C(C#N)C3c1ccc(Cl)cc1` (stereo not given), the growth is 71.1%. In the case of `CC1=NC2=NN3C(=NN2C(c2ccccc2)=C1)N=NC(c1ccc(Br)cc1)=C3c1ccc(Br)cc1`, the growth is 97.1%. For `Cn1ccnc1C(=O)/C=C/c1ccc(NC(=O)c2c(F)c(F)c(F)c(F)c2F)cc1`, the growth is 100%. For the compound `COc1ccc(/C=C/C(=O)c2cc(S(N)(=O)=O)c(OC)cc2OC)cc1`, the growth is 42.9%. With `N#Cc1cccc(CN2CCC3=C(C2)C(=O)N(Cc2ccc(Cl)cc2)C2=NCCCN23)c1`, the growth is 24%. `Cc1nn(-c2ccccc2)c2ncnc(N/N=C/c3ccccc3O)c12`: the growth is 25.9%. Consider `COc1ccc(CCN2C(=O)CSC2=S)cc1`, for which the growth was 88.8%. Still for that read-out and setting: as for `CC(=O)N1C(=S)NC(=O)C1CC(C)C` (stereo not given), the figure is 106%. For `Cc1ccc2sc3c(c2c1)OC(N)=C(C#N)C3c1cccc(F)c1` (stereo not given), the growth is 9.24% (active). Take `COc1cc(-c2nc(SC(C)C)n(C(C)C)c(=O)c2C#N)ccc1OCc1ccccc1`: the growth was 73.1%. With `C/C(=N\O)[C@H]1C[C@]23CC[C@]4(C)[C@H](CC[C@@H]5[C@@]6(C)CC/C(=N/O)C(C)(C)[C@@H]6CC[C@]54C)[C@H]2[C@H](C)C1(C)OC3`, the growth is 94.8%. Same read-out and setting: as for `NS(=O)(=O)c1ccc(-n2cc(-c3cccc(NC(=O)c4ccc(N5CCOCC5)c(C(F)(F)F)c4)c3)nn2)cc1`, the figure is 23.5%; as for `O=C1/C(=C/C=C/c2ccco2)SC(=S)N1c1ccccc1`, 71.3%. `COc1cc(OC)c(S(N)(=O)=O)cc1C(C)=O`: the growth is 94.9%. Regarding `CNC(=O)c1cc(Oc2ccc3nc(NC(=O)c4cc(N5CCOCC5)cc(C(F)(F)F)c4)sc3c2)ccn1`, the growth is 46.7%. On the same count and under the same terms, as for `CCCCCc1ccc(S(=O)(=O)Nc2cccc(-c3csc(NC(=O)CCCCCN4CCN(CCO)CC4)n3)c2)cc1`, the figure is 68.1%; as for `CNC(=O)c1cc(Oc2ccc3nc(NC(=O)c4cccc(OC(F)(F)F)c4)sc3c2)ccn1`, 73%. Regarding `Cc1cc(C)c(N2C(=O)CC(Nc3ccc(Cl)cc3Cl)C2=O)c(C)c1` (stereo not given), the growth was 94.8%. Take `Cc1ccc(C(=O)NN2C(=O)/C(=C/C=C/c3ccco3)SC2=S)cc1`: the growth was 92.2%. Turning to `CC/C(=C/c1c(O)cccc1OC)c1ccc2c(OC)cccc2[o+]1`, the growth was 95.3%. In the case of `Cc1ccc2c(c1)C(=O)/C(=C/c1cccc(F)c1)S2`, the growth is 86.4%. Still for that read-out and setting: to `COc1cc(/C=C2\C(=O)Nc3ccccc32)ccc1OCc1ccc(F)cc1` belongs 101%; to `N/C(=N\C(N)=N\c1nc2ccccc2s1)c1ccc(C(F)(F)F)cc1`, 8.57% (active); to `CN(C)CCNC(=O)c1ccc(-c2nc3ccc4[nH]ncc4c3c3c2COCC3)cc1`, 0.378% (active). Still for that read-out and setting: as for `O=C(Nc1ccc(N=Cc2c(O)[nH]c3ccccc23)cc1)Nc1nccs1`, the figure is 68.6%; as for `O=C(Nc1nonc1-c1ccccc1)c1ccc(C(F)(F)F)cc1`, 71.7%; as for `COc1cccc(C(=O)Nc2cccc(C#Cc3cccc4[nH]nc(N)c34)c2)c1`, 32.7%. Consider `Cn1ccnc1C(=O)/C=C/c1ccc(NC(=O)c2ccc(F)cc2)cc1`, for which the growth is 27.6%.

`Nc1nc(-c2cccc([N+](=O)[O-])c2)c(N=Nc2ccccc2)s1`: the growth is 51.2%.

In the case of `Cc1ccc(N2C(=O)/C(=C/C=C/c3ccco3)SC2=S)cc1`, the growth is 73.3%. In the case of `COc1cc(OC)c(S(N)(=O)=O)cc1C(=O)/C=C/c1ccc(C)cc1`, the growth is 19.1%. The same measure, in the same setting: as for `CN1CCC(n2cc(Nc3ncc4c(=O)n(-c5c(Cl)cccc5Cl)cc(Br)c4n3)cn2)CC1`, the figure is 51.3%.

For `C#CC(=O)N(c1ccc(OC)cc1OC)C(C(=O)NCC(=O)OCC)c1cccs1` (stereo not given), the growth was -13.2% (active). Take `COc1ccc(/C=C(/C)c2ccc3ccc(OC)cc3[o+]2)c(O)c1`: the growth was 41.7%.

Consider `Cc1ccc(-c2cc3nc(C(Cl)Cl)nc(C)n3n2)cc1`, for which the growth is 98.1%. As to `CCOc1ccccc1NC1=C(Cl)C(=O)c2nc(C)ccc2C1=O`, the growth was 4.34% (active).

In another assay the test system is SK-MEL-5 melanoma. Described as above. The note with it: 10 µM unless noted.
Turning to `Oc1cccc2ccc(-c3nnc(SCc4ccc(O)c5ncccc45)o3)nc12`, the growth was -63.7% (active). `COC(=O)c1[nH]nc2c1C1(C(=O)N(C)c3ccccc31)C(C#N)=C(N)O2` (stereo not given): the growth was 99.4%. As to `CC1=NC2=NN3C(=NN2C(c2ccccc2)=C1)N=NC(c1ccc(Br)cc1)=C3c1ccc(Br)cc1`, the growth is 106%. Consider `Cn1ccnc1C(=O)/C=C/c1ccc(NC(=O)c2c(F)c(F)c(F)c(F)c2F)cc1`, for which the growth is 91.2%. Consider `N#Cc1cccc(CN2CCC3=C(C2)C(=O)N(Cc2ccc(Cl)cc2)C2=NCCCN23)c1`, for which the growth is 8.1% (active). On the same count and under the same terms, as for `Cc1nn(-c2ccccc2)c2ncnc(N/N=C/c3ccccc3O)c12`, the figure is -70.2% (active). Take `CC(=O)N1C(=S)NC(=O)C1CC(C)C` (stereo not given): the growth was 106%.

As for `C/C(=N\O)[C@H]1C[C@]23CC[C@]4(C)[C@H](CC[C@@H]5[C@@]6(C)CC/C(=N/O)C(C)(C)[C@@H]6CC[C@]54C)[C@H]2[C@H](C)C1(C)OC3`, the growth is 100%. Still for that read-out and setting: as for `CCCCCc1ccc(S(=O)(=O)Nc2cccc(-c3csc(NC(=O)CCCCCN4CCN(CCO)CC4)n3)c2)cc1`, the figure is 66.1%; as for `Cc1cc(C)c(N2C(=O)CC(Nc3ccc(Cl)cc3Cl)C2=O)c(C)c1` (stereo not given), 103%. As to `CC/C(=C/c1c(O)cccc1OC)c1ccc2c(OC)cccc2[o+]1`, the growth was 104%. On the same count and under the same terms, to `COc1cc(/C=C2\C(=O)Nc3ccccc32)ccc1OCc1ccc(F)cc1` belongs 102%; to `N/C(=N\C(N)=N\c1nc2ccccc2s1)c1ccc(C(F)(F)F)cc1`, 89%; to `CN(C)CCNC(=O)c1ccc(-c2nc3ccc4[nH]ncc4c3c3c2COCC3)cc1`, 3.57% (active). The same measure, in the same setting: as for `O=C(Nc1ccc(N=Cc2c(O)[nH]c3ccccc23)cc1)Nc1nccs1`, the figure is 26.8%; as for `O=C(Nc1nonc1-c1ccccc1)c1ccc(C(F)(F)F)cc1`, 65.6%. Same read-out and setting: to `Cn1ccnc1C(=O)/C=C/c1ccc(NC(=O)c2ccc(F)cc2)cc1` belongs 68.2%; to `Nc1nc(-c2cccc([N+](=O)[O-])c2)c(N=Nc2ccccc2)s1`, 42.5%.

`C#CC(=O)N(c1ccc(OC)cc1OC)C(C(=O)NCC(=O)OCC)c1cccs1` (stereo not given): the growth was 99.3%.

With `COc1ccc(/C=C(/C)c2ccc3ccc(OC)cc3[o+]2)c(O)c1`, the growth is 61.6%. For `Cc1ccc(-c2cc3nc(C(Cl)Cl)nc(C)n3n2)cc1`, the growth was 98.2%. The same measure, in the same setting: as for `Cc1ccc(-c2nnc(SCc3ccc(O)c4ncccc34)n2-c2ccccc2)cc1`, the figure is -28.2% (active); as for `CCOc1ccccc1NC1=C(Cl)C(=O)c2nc(C)ccc2C1=O`, -97.8% (active).
